In PubChem BioAssay (Tox21):
Records with an inconclusive call do not appear. Active and inactive are the calls of the source. Unless noted, calls follow the shape of the dose curve; as a rule, active = well fitted curve in the direction sought with a large enough effect in the repeat runs; inconclusive = weak or mixed curves; inactive = no such curve, though single readings can be large; an effect the other way counts as inactive or inconclusive.

Assays:
[1] = qHTS assay to identify small molecule antagonists of the retinoid-related orphan receptor gamma (ROR-gamma) signaling pathway - cell viability counter screen (AID 1159520); also: nearly all actives have a fitted effect of over 50% in size; also: potency is read from the fitted curve at half-maximal effect
Procedure, shortened: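 Tet-on ROR gamma CHO cells were given compounds for 2 hr, then doxycycline hyclate at 1 uM final, and incubated 16 hr at 37 C. Viability was measured as ATP content by CellTiter-Glo luminescence.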

[2] = qHTS assay to identify small molecule agonists of the AP-1 signaling pathway - cell viability counter screen (AID 1159525; calls by dose curve; also: nearly all actives have a fitted effect of over 55% in size; also: potency is read from the fitted curve at half-maximal effect)
Procedure, shortened: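 AP-1-bla ME-180 cells in Opti-MEM with 0.5% dialyzed FBS, compound exposure 5 h at 37 C in 15-point titration. Viability read in the same wells as ATP content by CellTiter-Glo luminescence, normalised to tetra-n-octylammonium bromide and DMSO controls.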

[3] = qHTS assay to identify small molecule agonists of the AP-1 signaling pathway (AID 1159526; calls by dose curve)
[4] = molecular target: Retinoic acid receptor RXR-alpha (Homo sapiens) (UniProt P19793); test: qHTS assay to identify small molecule agonists of the RXR signaling pathway (AID 1159527; calls by dose curve; also: nearly all actives have a fitted effect of over 35% in size; also: potency is read from the fitted curve at half-maximal effect)
Sequence of Retinoic acid receptor RXR-alpha (Homo sapiens) (P19793 whole entry, looked up): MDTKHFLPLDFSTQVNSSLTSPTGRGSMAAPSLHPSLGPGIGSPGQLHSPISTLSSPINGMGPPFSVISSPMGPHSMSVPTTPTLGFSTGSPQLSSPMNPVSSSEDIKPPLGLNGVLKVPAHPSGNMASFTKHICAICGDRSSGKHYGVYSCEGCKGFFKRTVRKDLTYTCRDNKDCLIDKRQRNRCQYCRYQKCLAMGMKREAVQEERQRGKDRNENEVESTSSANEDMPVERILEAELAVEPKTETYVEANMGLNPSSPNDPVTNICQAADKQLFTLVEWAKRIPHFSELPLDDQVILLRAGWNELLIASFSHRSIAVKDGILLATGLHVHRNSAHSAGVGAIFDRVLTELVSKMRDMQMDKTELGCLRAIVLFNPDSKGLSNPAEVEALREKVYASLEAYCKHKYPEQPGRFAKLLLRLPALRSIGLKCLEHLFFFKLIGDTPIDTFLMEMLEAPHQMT
Procedure, shortened: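 qHTS of the Tox21 10K library in GeneBLAzer RXR-alpha HEK 293T cells carrying a beta-lactamase reporter […]; 16 hr treatment, 9-cis retinoic acid as agonist control, FRET read-out.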

[5] = qHTS assay to identify small molecule antagonists of the retinoid acid receptor (RAR) signaling pathway - cell viability counter screen (AID 1159551); also: nearly all actives have a fitted effect of over 35% in size; also: potency is read from the fitted curve at half-maximal effect
Procedure, shortened: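 Following overnight attachment, C3RL4 reporter cells received DMSO-dissolved compounds and then retinol (1 uM final). Six hours later at 37 C, ATP content was measured by CellTiter-Glo luminescence.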

[6] = qHTS assay to identify small molecule antagonists of the retinoic acid receptor (RAR) signaling pathway (AID 1159552; also: nearly all actives have a fitted effect of over 50% in size; also: potency is read from the fitted curve at half-maximal effect)
Procedure, shortened: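 Quantitative HTS in C3RL4 RARE-luciferase reporter cells. Compounds were added with 1 uM (final) retinol; luminescence was read after 6 hr.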

[7] = qHTS assay to identify small molecule agonists of the RXR signaling pathway - cell viability counter screen (AID 1159529); also: nearly all actives have a fitted effect of over 50% in size; also: potency is read from the fitted curve at half-maximal effect
Procedure, shortened: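 Cell viability is measured by CellTiter-Glo luminescence, 30 min at room temperature, in wells already read for beta-lactamase. Engineered HEK 293T cells (RXR-alpha-UAS-bla) are dosed 16 hr at 37 C. Tetraoctyl ammonium bromide serves as positive control.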

[8] = qHTS assay to identify small molecule agonists of the peroxisome proliferator-activated receptor delta (PPARd) signaling pathway - cell viability counter screen (AID 743211); also: potency is read from the fitted curve at half-maximal effect; nearly all actives have a fitted effect of over 55% in size
Procedure, shortened: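 Viability of GeneBLAzer PPARd UAS-bla HEK293H cells was assessed after 17 h compound incubation at 37C, using CellTiter-Glo reagent added after the reporter read and luminescence recorded 30 min later.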

[9] = qHTS assay to identify small molecule antagonists of the farnesoid-X-receptor (FXR) signaling pathway - cell viability counter screen (AID 743221; active = well fitted cell-killing curve with a large enough effect in the repeat runs, not every such curve was filed as active; also: nearly all actives have a fitted effect of over 50% in size; also: potency is read from the fitted curve at half-maximal effect)
Procedure, shortened: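 Quantitative HTS of the Tox21 10K library run in parallel with the beta-lactamase reporter read. HEK 293T cells carrying a UAS-driven bla reporter got compound and 50 uM CDCA (final) for 16 h; ATP-based luminescence followed.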

[10] = molecular target: Vitamin D3 receptor (Homo sapiens) (UniProt P11473); test: qHTS assay to identify small molecule antagonists of the vitamin D receptor (VDR) signaling pathway (AID 743223; active = well fitted inhibition curve with a large enough effect in the signal ratio in the repeat runs, not every such curve was filed as active; the % refers to the signal ratio; also: potency is read from the fitted curve at half-maximal effect)
Sequence of Vitamin D3 receptor (Homo sapiens) (P11473 whole entry, looked up): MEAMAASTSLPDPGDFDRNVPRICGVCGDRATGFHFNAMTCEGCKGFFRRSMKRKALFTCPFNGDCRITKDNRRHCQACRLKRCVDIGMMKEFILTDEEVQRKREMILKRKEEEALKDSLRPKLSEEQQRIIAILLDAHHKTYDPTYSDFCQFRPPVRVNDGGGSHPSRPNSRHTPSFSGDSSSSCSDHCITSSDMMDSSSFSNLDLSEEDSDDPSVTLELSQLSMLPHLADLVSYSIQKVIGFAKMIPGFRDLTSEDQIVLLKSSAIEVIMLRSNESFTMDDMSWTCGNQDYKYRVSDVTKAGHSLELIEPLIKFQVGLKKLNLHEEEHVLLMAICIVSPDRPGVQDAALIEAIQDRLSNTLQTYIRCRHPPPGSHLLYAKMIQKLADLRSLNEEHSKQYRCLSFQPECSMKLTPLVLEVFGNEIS
Procedure, shortened: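 Fluorescence from LiveBLAzer B/G FRET substrate, read after 2 h at room temperature, reflects beta-lactamase reporter activity in VDR-bla cells treated 16 h at 37C with compounds and agonist 1alpha,25-dihydroxyvitamin D3 (3 nM final).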

[11] = qHTS assay to identify small molecule antagonists of the vitamin D receptor (VDR) signaling pathway - cell viability counter screen (AID 743225); also: nearly all actives have a fitted effect of over 50% in size; also: potency is read from the fitted curve at half-maximal effect
Procedure, shortened: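 Cells (VDR-UAS-bla HEK 293T) are plated, rested 4 h at 37C, dosed with compound and 3 nM final 1-alpha,25-dihydroxy vitamin D3, and incubated 16 h. Viability is taken from CellTiter-Glo luminescence in the reporter wells.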

[12] = molecular target: Bile acid receptor (Homo sapiens) (UniProt Q96RI1); test: qHTS assay to identify small molecule antagonists of the farnesoid-X-receptor (FXR) signaling pathway (AID 743217; active = well fitted inhibition curve with a large enough effect in the signal ratio in the repeat runs, not every such curve was filed as active; the % refers to the signal ratio)
Sequence of Bile acid receptor (Homo sapiens) (Q96RI1 whole entry, looked up): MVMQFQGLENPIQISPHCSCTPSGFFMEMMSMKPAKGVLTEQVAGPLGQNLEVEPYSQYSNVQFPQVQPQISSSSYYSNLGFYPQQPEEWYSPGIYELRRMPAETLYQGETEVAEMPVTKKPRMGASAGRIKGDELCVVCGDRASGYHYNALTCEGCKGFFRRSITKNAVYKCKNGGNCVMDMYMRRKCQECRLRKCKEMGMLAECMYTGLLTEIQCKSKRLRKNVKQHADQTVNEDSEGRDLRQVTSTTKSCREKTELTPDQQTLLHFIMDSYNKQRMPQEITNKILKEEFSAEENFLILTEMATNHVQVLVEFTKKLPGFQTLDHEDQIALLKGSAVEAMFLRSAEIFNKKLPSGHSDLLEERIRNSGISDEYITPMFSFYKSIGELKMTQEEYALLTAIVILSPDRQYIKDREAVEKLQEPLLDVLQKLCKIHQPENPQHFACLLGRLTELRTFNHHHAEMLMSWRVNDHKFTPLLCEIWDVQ
Procedure, shortened: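 Beta-lactamase reporter under UAS control in HEK 293T cells; compound exposure 16 h at 37 °C in the presence of chenodeoxycholic acid (50 uM final); signal from B/G FRET substrate after 2 h at room temperature.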

[13] = qHTS assay to identify small molecule agonists of the farnesoid-X-receptor (FXR) signaling pathway - cell viability counter screen (AID 743218); also: nearly all actives have a fitted effect of over 45% in size; also: potency is read from the fitted curve at half-maximal effect
Procedure, shortened: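 In GeneBLAzer FXR-UAS-bla HEK 293T cells, compounds act for 16 h at 37 C. Cell viability is then scored in the reporter wells by CellTiter-Glo, 30 min at RT, luminescence.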

[14] = qHTS assay to identify small molecule antagonists of the peroxisome proliferator-activated receptor delta (PPARd) signaling pathway - cell viability counter screen (AID 743213)
Procedure, shortened: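 PPARd-bla HEK293H cells were treated with compounds plus agonist L165041 (300 nM final) for 17 h at 37 C. Viability was then read in the same wells by CellTiter-Glo luminescence after 30 min at room temperature.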

[15] = qHTS assay to identify small molecule agonists of the vitamin D receptor (VDR) signaling pathway - cell viability counter screen (AID 743224)
Procedure, shortened: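 VDR-bla cell line, quantitative HTS format; 16 h compound incubation (37C, 5% CO2); ATP-based CellTiter-Glo luminescence measured in the reporter assay wells.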

[16] = molecular target: Peroxisome proliferator-activated receptor delta (Homo sapiens) (UniProt Q03181); test: qHTS assay to identify small molecule agonists of the peroxisome proliferator-activated receptor delta (PPARd) signaling pathway (AID 743212; calls by dose curve)
Sequence of Peroxisome proliferator-activated receptor delta (Homo sapiens) (Q03181 whole entry, looked up): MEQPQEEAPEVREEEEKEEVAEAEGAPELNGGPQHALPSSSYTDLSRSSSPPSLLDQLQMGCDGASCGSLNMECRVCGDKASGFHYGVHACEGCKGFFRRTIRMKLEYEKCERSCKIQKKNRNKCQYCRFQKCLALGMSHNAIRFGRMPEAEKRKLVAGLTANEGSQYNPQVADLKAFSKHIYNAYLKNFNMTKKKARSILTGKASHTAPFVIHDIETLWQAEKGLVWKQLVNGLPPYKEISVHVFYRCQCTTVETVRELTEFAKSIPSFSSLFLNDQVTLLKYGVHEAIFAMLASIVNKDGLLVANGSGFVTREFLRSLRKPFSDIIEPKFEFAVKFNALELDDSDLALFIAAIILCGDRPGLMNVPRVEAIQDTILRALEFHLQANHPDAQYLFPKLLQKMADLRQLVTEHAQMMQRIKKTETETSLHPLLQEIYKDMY
Procedure, shortened: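 GeneBLAzer UAS-bla HEK293H cells carrying a PPARδ construct were exposed to compounds at 37 °C. Beta-lactamase activity was read by FRET fluorescence after 2 h at room temperature with LiveBLAzer B/G substrate.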

[17] = molecular target: Peroxisome proliferator-activated receptor delta (Homo sapiens) (UniProt Q03181); test: qHTS assay to identify small molecule antagonists of the peroxisome proliferator-activated receptor delta (PPARd) signaling pathway (AID 743215; active = well fitted inhibition curve with a large enough effect in the signal ratio in the repeat runs, not every such curve was filed as active; the % refers to the signal ratio;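 also: cells stimulated with agonist L165041 at 300 nM final during compound exposure; series mostly up to about 62 µM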)
Procedure, shortened: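 Antagonist-mode beta-lactamase reporter screen: HEK293H cells with UAS-bla under PPARd control, stimulated by 300 nM L165041 (final) alongside test compound for 17 h at 37 C, then FRET fluorescence after 2 h substrate incubation.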

[18] = molecular target: Bile acid receptor (Homo sapiens) (UniProt Q96RI1); test: qHTS assay to identify small molecule agonists of the farnesoid-X-receptor (FXR) signaling pathway (AID 743220; active = well fitted activation curve with a large enough effect in the signal ratio in the repeat runs, not every such curve was filed as active; the % refers to the signal ratio)
Procedure, shortened: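 Beta-lactamase reporter under UAS control in GeneBLAzer FXR HEK 293T cells (5000/well) measured with LiveBLAzer FRET substrate after 2 h at room temperature. Compound exposure lasted 16 h at 37C.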

Measured: Potency

CCOC(=O)[C@H](C)O
inactive: [1] | [2] | [3] | [4] | [5] | [6]

CC/C(=C(/c1ccc(O)cc1)c1ccc(OCCN(C)C)cc1)c1ccccc1
active: [1] 40.3 µM | [2] 36.2 µM | [7] 14.4 µM | [5] 35.9 µM | [6] 18 µM

C=CCc1cc(S(=O)(=O)c2ccc(O)c(CC=C)c2)ccc1O
inactive: [9] | [10] | [11] | [1] | [2] | [7] | [5]
active: [8] 43.6 µM | [6] 54.5 µM

CCSCC
inactive: [12] | [13] | [9] | [11] | [1] | [2] | [3] | [7]

CCCCCN=C(N)N/N=C/c1c[nH]c2ccc(OC)cc12
active: [8] 8.41 µM | [14] 33.5 µM | [13] 13.3 µM | [9] 29.8 µM | [10] 13.4 µM | [15] 29.8 µM | [11] 16.9 µM | [1] 26.6 µM | [2] 23.9 µM | [7] 7.56 µM | [5] 29.8 µM | [6] 13.3 µM

CC(=O)Nc1ccc(N=Nc2cc(C)ccc2O)cc1
inactive: [1] | [2] | [7] | [5] | [6]

CCC1(C)C(=O)N(Cl)C(=O)N1Cl (configuration not stated)
inactive: [1] | [2] | [3] | [4] | [7] | [6]

Cc1cc(F)ccc1-c1cc(N2CC[C@@H](O)[C@H]2CO)ncc1N(C)C(=O)C(C)(C)c1cc(C(F)(F)F)cc(C(F)(F)F)c1
active: [8] 13.6 µM | [14] 13.6 µM | [13] 13.6 µM | [9] 15.3 µM | [10] 21.5 µM | [15] 10.8 µM | [11] 13.6 µM | [1] 53.6 µM | [2] 17.1 µM | [7] 17.1 µM | [6] 42.6 µM
inactive: [5]

CN(C[C@@H](CC[N+]12CCC(C3CCCCC3)(CC1)CC2)c1ccc(Cl)c(Cl)c1)C(=O)c1cc(C(F)(F)F)cc(C(F)(F)F)c1
active: [8] 17.4 µM | [14] 24.5 µM | [13] 54.9 µM | [9] 27.5 µM | [15] 17.4 µM | [11] 27.5 µM | [1] 48.6 µM | [2] 43.6 µM | [7] 17.4 µM

CC(C)C(=O)C(C)C
inactive: [1] | [2] | [3] | [7] | [6]

Nc1c(Br)cc([N+](=O)[O-])cc1Br
inactive: [1] | [2] | [3] | [4] | [7] | [6]

Nc1ccc(Oc2cccc(Oc3ccc(N)cc3)c2)cc1
inactive: [1] | [2] | [3] | [7] | [5]
active: [6] 24.3 µM

CCOc1ccc([N+](=O)[O-])cc1
active: [8] 49.7 µM | [14] 44.3 µM | [15] 49.7 µM | [11] 22.2 µM | [2] 49.7 µM | [7] 49.7 µM
inactive: [6]

CC(c1cc(C(C)(C)C)cc(C(C)(C)C)c1O)c1cc(C(C)(C)C)cc(C(C)(C)C)c1O
inactive: [2] | [3] | [5]
active: [4] 3.47 µM

CC/C=C\C/C=C\C/C=C\CCCCCCCC(=O)OC
inactive: [2] | [3] | [5] | [6]

CN(C/C=C/c1ccccc1)Cc1cccc2ccccc12
inactive: [16] | [17] | [18] | [9] | [1]
active: [15] 26.6 µM | [7] 13.4 µM | [5] 26.6 µM
